Laboratory results from PubChem BioAssay AID2685 (National Center for Advancing Translational Sciences (NCATS), 2010).
In all, about 320,000 compounds went through this assay and about 2,100 (0.66%) were called active. Another 53% or so got no clear call; they are omitted. This is one part of a sample in which actives are shown more often than they occur. Calls come from the whole dose curve; as a rule, active = well fitted inhibition curve with a large enough effect in the signal ratio, with a control signal flat (not every such curve was filed as active); inconclusive = small, poorly fitted or top-dose-only effect, or effect the other way, or a change in a side signal; inactive = flat fitted curve, though single readings scatter; the % refers to the signal ratio.
Potency is the fitted concentration of half-maximal effect.

Experiment: qHTS Assay for Lipid Storage Modulators in Drosophila S3 Cells;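 for cell number change: cells counted by Cell Tracker Red CMTPX staining in the red channel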
Conditions: BODIPY lipid droplet fluorescence, 18-24 h, cells fed with added oleic acid; cell number change: measured here: cell count max response; series mostly up to 46.1 µM
Summary of the method: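 Drosophila S3 cells loaded with oleic acid (400 uM, as added) and compounds at several concentrations; lipid droplets imaged by 488-nm laser-scanning cytometry, 500–530 nm intensity and object ratio to cell channel. Percent activity normalized to 20 uM Triacsin C.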
For `O=c1c2ccccc2ncn1-c1ccc([N+](=O)[O-])c(C(F)(F)F)c1`, the Potency was “inactive” and the cell number change was 7.19%. With `O=C(c1cccc2ccccc12)C1CCCN(Cc2ccon2)C1` (stereo unspecified) the Potency was “inactive” and the cell number change was 0.85%. For `CNC(=S)N1CCN(CCN=Cc2c(O)n(-c3ccc(C)cc3)c(=S)[nH]c2=O)CC1`, the Potency was “inactive” and the cell number change was 1%. With `O=C(CCN1C(=O)COc2ccccc21)N1CCC2(CC1)OCCO2` the Potency was “inactive” and the cell number change was 1.47%. For `N#Cc1c(N2CCNCC2)nc(-c2ccco2)c2c1CCCC2`, the Potency was “inactive” and the cell number change was 11.9%. With `Cc1ccc(N)c(C(=O)c2ccccc2)c1` the Potency was “inactive” and the cell number change was -2.37%. Work on `O[C@@H]1CCCC[C@H]1N1CCC(c2ccccc2)CC1` yielded a Potency of -4.74%. With `FC(F)(F)c1ccccc1N1CC1c1ccncc1` (stereo unspecified) the Potency was “inactive” and the cell number change was -4.55%. For `CCCCOC(=O)C1=C(N)OC2=C(C(=O)CC(C)(C)C2)[C@]12C(=O)N(C)c1ccccc12`, the Potency was “inactive” and the cell number change was -14.5%. For `CCN(CC)CCN=Cc1c(O)n(C2CCCCCC2)c(=O)[nH]c1=O`, the Potency was 18.4 µM (active) and the cell number change was -10.3%. In the case of `O=C(Nc1ccc(F)cc1)N1CC2CC(C1)c1cccc(=O)n1C2` (stereo unspecified), the Potency is reported as “inactive” and the cell number change is reported as -3.93%. With `Cc1cc(O)c2c(c1)C(=O)C13C(=C2O)C(=O)[C@H]2[C@@H](O)[C@@H]1[C@H]1[C@H](O)[C@@H]3C(=O)C3=C(O)c4c(O)cc(C)cc4C(=O)C312` (stereo partly specified) the Potency was 9.2 µM (active) and the cell number change was 19.8%. In the case of `COc1ccc(CC(C)NCCc2ccc(OC)c(OC)c2)cc1` (stereo unspecified), the Potency is reported as “inactive” and the cell number change is reported as 5.07%. For `CN(C)CCN=Cc1c(O)n(C2CCCCCC2)c(=O)[nH]c1=O`, the Potency was “inactive” and the cell number change was 6.67%. In the case of `CC(=NC1CCN(Cc2ccccc2)CC1)c1c(O)n(C)c(=O)n(C)c1=O`, the Potency is reported as 29.1 µM (active) and the cell number change is reported as 4.54%. In the case of `COC(=O)C1=C(c2ccc(OC(F)(F)F)cc2)C[C@@H]2CC[C@H]1N2C(=O)NCCOc1ccccc1Cl`, the Potency is reported as “inactive”. For `O=C(Nc1ccc(Cl)cc1)N1CC2CC(C1)c1cccc(=O)n1C2` (stereo unspecified), the Potency was 1.84 µM (active) and the cell number change was -2.6%. For `CSc1ccccc1C(=O)C1CCCN(Cc2cccc(C)n2)C1` (stereo unspecified), the Potency was “inactive” and the cell number change was 5.61%. With `O=C(Nc1cccc(Cl)c1)N1C[C@H]2C[C@@H](C1)c1cccc(=O)n1C2` the Potency was “inactive” and the cell number change was -7.76%. In the case of `COc1ccc(C(=O)N2CCCC2=O)cc1`, the Potency is reported as “inactive” and the cell number change is reported as 11.9%. With `Cc1cc2oc(=O)cc(-c3cc4ccccc4o3)c2cc1OC(=O)N(C)C` the Potency was 18.4 µM (active) and the cell number change was 20.3%. In the case of `O=C1NC(=O)C(=Cc2ccsc2)C(=O)N1`, the Potency is reported as “inactive” and the cell number change is reported as 11.6%. With `O=c1[nH]c(=S)n(C2CC2)c(O)c1C=NCc1cccnc1` the Potency was “inactive” and the cell number change was 11.1%. For `CCOC(=O)c1cccc([P+](=O)O)c1`, the Potency was “inactive” and the cell number change was 4.86%. In the case of `CNP1(NC)=NC(C(F)(F)F)=NC(C(F)(F)F)=N1`, the Potency is reported as “inactive”. For `Cc1ccc(N=Cc2c(O)n(C)c(=O)n(C)c2=O)cc1`, the Potency was “inactive” and the cell number change was -14%. With `CCCCn1c(O)c(C(C)=NCCc2ccccc2)c(=O)[nH]c1=O` the Potency was “inactive”. With `Cc1ccc(-c2cc(-c3ccc(C)cc3)[n+](-c3ccc(C(=O)O)cc3)c(-c3ccc(C)cc3)c2)cc1` the Potency was “inactive” and the cell number change was 12.1%. In the case of `C[n+]1c(-c2ccccc2)cc(-c2ccc(O)cc2)cc1-c1ccccc1`, the Potency is reported as “inactive” and the cell number change is reported as -18%. With `CN1C(=O)/C(=C\c2ccc(N3CCCCCC3)cc2)C(=O)NC1=S` the Potency was “inactive” and the cell number change was 9.11%. For `COC(=O)C1=C(c2ccc(-c3ccccc3)c(F)c2)C[C@@H]2CC[C@H]1N2C(=O)NCCOc1ccccc1`, the Potency was “inactive” and the cell number change was -7.31%. For `Cc1cc(OCC(=O)NCc2ccncc2)c2c3c(c(=O)oc2c1)CCC3`, the Potency was “inactive” and the cell number change was -10.8%. With `CSc1ncc(/C=C2/C(=O)NC(=O)N(c3ccc(C)cc3)C2=O)cn1` the Potency was “inactive” and the cell number change was 8.62%. With `FC(F)(F)c1ccc(CNCCc2ccc3c(c2)OCO3)cc1` the Potency was “inactive” and the cell number change was 20.8%. For `CC(=O)c1cc(C(C)=O)c(C)[n+](C)c1C`, the Potency was “inactive” and the cell number change was 12.6%. For `C=CCn1c(O)c(C(C)=NC2CCN(Cc3ccccc3)CC2)c(=O)[nH]c1=O`, the Potency was “inactive” and the cell number change was 4.94%. In the case of `O=C(c1ccc(Br)cc1)C12CN3CN(CN(C3)C1)C2`, the Potency is reported as “inactive” and the cell number change is reported as 8.31%. With `O=C(c1ccc2c(=O)n(Cc3ccc4c(c3)OCO4)c(=S)[nH]c2c1)N1CCC2(CC1)OCCO2` the Potency was “inactive” and the cell number change was -17%. With `O=C(Cn1c(=O)n(CC2CS2)c2ccccc21)N1CCCCCC1` (stereo unspecified) the Potency was “inactive” and the cell number change was 9.44%. For `COc1ccc(CC(C)NC2CCCCCC2)cc1` (stereo unspecified), the Potency was “inactive” and the cell number change was -21%. In the case of `O=C1NC(=O)C(CCc2ccncc2)(Cc2ccc(OCc3ccccc3)cc2)C(=O)N1`, the Potency is reported as “inactive” and the cell number change is reported as 9.1%. With `Cc1cc(OC(C)C(=O)NCC(O)c2ccccc2)c2c3c(c(=O)oc2c1)CCC3` (stereo unspecified) the Potency was “inactive”. With `CCN1C[C@]2(C)CC[C@H](O)[C@]34C1[C@H](C[C@H]23)[C@@]1(O)C[C@H](OC)[C@H]2C[C@@H]4[C@@H]1C2O` (stereo partly specified) the Potency was “inactive” and the cell number change was -19.2%. In the case of `Cc1cc(NCCN)nc2ccccc12`, the Potency is reported as “inactive” and the cell number change is reported as 15.7%. With `CCC1CCCCN1CC(=O)c1ccc(OC(F)F)cc1` (stereo unspecified) the Potency was “inactive” and the cell number change was 2.66%. For `Cc1ccccc1-n1c(O)c(C(c2ccncc2)c2c(O)n(-c3ccccc3C)c(=O)[nH]c2=O)c(=O)[nH]c1=O`, the Potency was “inactive” and the cell number change was 5.35%. In the case of `Cn1c(O)c(C=NC2CCN(Cc3ccccc3)CC2)c(=O)n(C)c1=O`, the Potency is reported as “inactive” and the cell number change is reported as 0.664%. In the case of `O=c1[nH]c(=O)n(-c2ccc(Br)cc2)c(O)c1C=NC(CO)(CO)CO`, the Potency is reported as “inactive” and the cell number change is reported as -6.55%. In the case of `CC(C)C12CN3CCN(CC(C3)/C1=N\O)C2`, the Potency is reported as 6.51 µM (active) and the cell number change is reported as -1.85%. In the case of `COc1ccc(OC)c(NP(=O)(Oc2ccc(Cl)cc2)Oc2ccc(Cl)cc2)c1`, the Potency is reported as “inactive” and the cell number change is reported as 16.2%. In the case of `ON1C2CCCCC2N(O)C1c1ccccc1` (stereo unspecified), the Potency is reported as “inactive”. In the case of `O=C1NC(=O)N(c2ccc3c(c2)OCO3)C(=O)/C1=C\c1ccsc1`, the Potency is reported as “inactive” and the cell number change is reported as -1.9%. With `CN(C)C(=O)Nc1cccc(OC(=O)N(C)C)c1` the Potency was 32.6 µM (active). In the case of `CCN(CC)CCN=Cc1c(O)n(CCc2ccccc2)c(=O)[nH]c1=O`, the Potency is reported as “inactive” and the cell number change is reported as 12.9%. For `O=c1[nH]c(=O)n(CCC2=CCCCC2)c(O)c1/C=N/N1CCOCC1`, the Potency was “inactive” and the cell number change was 8.55%. For `Cc1ccc(CN2C(=O)CN=C(c3ccccc3)c3ccccc32)cc1`, the Potency was 10.3 µM (active) and the cell number change was 11.7%. For `ClC(Cl)(Cl)c1ccccc1`, the Potency was 0.58 µM (active) and the cell number change was 2.26%. With `Cc1ccc(/C=C2/C(=O)NC(=O)N(CCc3ccc(F)cc3)C2=O)o1` the Potency was “inactive” and the cell number change was -2.41%. With `C=CCn1c(C)c(C=C2C(=O)NC(=O)NC2=O)c2ccccc21` the Potency was “inactive” and the cell number change was 5.7%. In the case of `CC(=O)Nc1ccccc1OC(=O)N1CCOCC1`, the Potency is reported as 18.4 µM (active). With `CCCCOC(=O)C1=C(N)OC2=C(C(=O)CCC2)[C@]12C(=O)N(C)c1ccccc12` the Potency was 5.17 µM (active) and the cell number change was -3.29%. For `C=CCn1c(O)c(C(CC)=NCCN2CCN(C(=S)NC)CC2)c(=O)[nH]c1=O`, the Potency was “inactive” and the cell number change was -0.0083%. In the case of `O=P(O)(O)Oc1ccccc1P(=O)(c1ccccc1)c1ccccc1`, the Potency is reported as “inactive” and the cell number change is reported as 13.5%. In the case of `CCN(CC)CCN=Cc1c(O)n(CCC2=CCCCC2)c(=O)[nH]c1=O`, the Potency is reported as 23.1 µM (active) and the cell number change is reported as 11.2%. With `CC1(C)CC(n2[nH]c(=O)c3c2NC(=O)CSC3c2ccc(F)cc2)CCO1` (stereo unspecified) the Potency was “inactive” and the cell number change was 1.16%. For `CCC1CCCCN1C(=O)Cn1c(=O)oc2ccccc21` (stereo unspecified), the Potency was 1.46 µM (active). For `NC(=O)CSc1nnc([C@@H](N)Cc2c[nH]c3ccccc23)o1`, the Potency was “inactive”. With `CN1C2CCC1CC(OC(=O)c1ccc(Cl)cc1)C2` (stereo unspecified) the Potency was “inactive” and the cell number change was 1.41%. With `CC12CN3CCN(CC(C3)/C1=N/NC(N)=O)C2` the Potency was “inactive” and the cell number change was 0.944%. With `O=P(O)(O)Cc1ccccc1OP(=O)(c1ccccc1)c1ccccc1` the Potency was “inactive” and the cell number change was -17.7%. In the case of `COC(=O)C1=C(c2ccccc2OCc2ccccc2)C[C@@H]2CC[C@H]1N2C(=O)NCc1ccccc1`, the Potency is reported as “inactive” and the cell number change is reported as -13.3%. For `CCCCCCn1c(=O)c(C(=O)Nc2ccncc2)c(O)c2ccccc21`, the Potency was “inactive” and the cell number change was 15.2%. With `CC(c1ccccc1)(c1ccccc1)c1ccncc1` the Potency was “inactive” and the cell number change was 6.39%. For `Cc1ccccc1-[n+]1c(-c2ccccc2)cc(-c2ccccc2)cc1-c1ccccc1`, the Potency was 23.1 µM (active). With `CCOP(=S)(NN(Cc1ccccc1)C(=O)c1ccccc1)OCC` the Potency was 6.51 µM (active) and the cell number change was -8.12%. In the case of `COC1CCCCC1NCCc1ccccc1` (stereo unspecified), the Potency is reported as “inactive” and the cell number change is reported as -9.24%. In the case of `C(CCc1nn[nH]n1)CCc1nn[nH]n1`, the Potency is reported as “inactive” and the cell number change is reported as 0.918%. With `COc1ccc(C(=O)C23CN4CN(CN(C4)C2)C3)cc1` the Potency was “inactive” and the cell number change was 4.85%. In the case of `O=c1[nH]c(=O)n(C2CCCCC2)c(O)c1C=NCCCn1ccnc1`, the Potency is reported as “inactive” and the cell number change is reported as 17.5%. In the case of `C=CCn1c(O)c(C(C)=NCc2ccc3c(c2)OCO3)c(=O)[nH]c1=O`, the Potency is reported as “inactive” and the cell number change is reported as 5.5%. For `CCOC(=O)C1=C(N)OC2=C(C(=O)CCC2)[C@]12C(=O)N(CC(N)=O)c1ccccc12`, the Potency was “inactive” and the cell number change was 1.37%. With `CCCCn1c(=O)c(C(=O)NCCc2ccccc2)c(O)c2ccccc21` the Potency was “inactive” and the cell number change was -5.77%. For `O=C(CN1C(=O)CN=C(c2ccccc2)c2ccccc21)NCc1ccco1`, the Potency was “inactive” and the cell number change was 7.88%. For `COC(=O)C1=CO[C@@H](C)[C@@H]2CN3CC[C@]4(C(=O)Nc5ccccc54)[C@@H]3C[C@H]12`, the Potency was “inactive” and the cell number change was -15.3%. For `Cc1ccc(-n2c(O)c(/C=N/NC(=O)c3ccncc3)c(=O)[nH]c2=O)cc1`, the Potency was “inactive” and the cell number change was -2.6%. With `CCOC(=O)c1cccc(-[n+]2c(-c3ccccc3)cc(-c3ccccc3)cc2-c2ccccc2)c1` the Potency was 13 µM (active) and the cell number change was -29.7%.
